Assay outcomes (PubChem BioAssay)
Shown are actives, neighbours in structure and some others; about 2.2% of the full set was active somewhere.
SMARCA2 activ – SMARCA2 (BRM) function activators, primary screen, cell-based, luminescence, high throughput; MG213 cells, MMTV-luciferase reporter, dexamethasone, overnight; activation, % at 9.1 µM; 370,000 compounds, 1% hits; in the data active means activation above about 7.8%
GAA850 FXN act – FXN promoter activators, primary screen, cell-based, luciferase luminescence, HEK293 lucGAA850 | HEK293 lucGAA850 FXN promoter luciferase reporter, 24 h; percent of 10 µM SAHA response | activation, % at 6 µM | 360,000 compounds, 0.56% hits | AID 540364, 2011;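 active means activation above the average of all compounds screened plus 3 SD, cutoff fixed separately per campaign, cut at about 7.5% in these data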
GalR3 antag – GalR3 antagonists in HEK293 cells, primary screen, cell-based, fluorescence readout; Galanin receptor type 3 (Homo sapiens), O60755; HEK293 GalR3-CNG cAMP membrane potential fluorescence; galR3 body fused to GalR1 C-terminus; inhibition, % at 3 µM; 360,000 compounds, 0.44% hits; AID 651719, 2012;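 active means inhibition above the screen-wide average plus 3 SD, cut at about 13% in these data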;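 further: forskolin and galanin both at EC90 stimulate the cells; cAMP rise reported by CNG channel membrane potential dye signal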
Target sequence (O60755 1-299 limits assumed): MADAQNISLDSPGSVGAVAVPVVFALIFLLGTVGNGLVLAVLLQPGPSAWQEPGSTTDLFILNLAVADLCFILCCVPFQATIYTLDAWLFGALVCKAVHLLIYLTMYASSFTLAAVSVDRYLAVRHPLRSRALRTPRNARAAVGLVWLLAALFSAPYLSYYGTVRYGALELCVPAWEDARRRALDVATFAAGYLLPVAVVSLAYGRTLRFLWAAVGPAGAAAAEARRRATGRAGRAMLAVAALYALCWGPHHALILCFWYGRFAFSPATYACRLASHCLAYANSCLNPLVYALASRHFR
Hsp70 activator – Hsp70 transcriptional activators, primary screen, cell-based, HeLa, Hsp70 promoter luciferase, luminescence, 10 µM; HeLa Hsp70 promoter luciferase reporter; scaled: vehicle 0, proteasome-inhibitor control 100%; activation, % at 10 µM; 200,000 compounds, 0.04% hits;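 active means activation above the mean across all tested compounds plus 3 SD, cutoff set per campaign, cut at about 5.5% in these data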
HIF activator – HIF pathway transcriptional activators, primary screen, cell-based, U2OS HRE-luciferase, luminescence. 300,000 compounds, 0.32% hits. activation, % at 7.5 µM (by protocol). AID 1910, 2009. U2OS HRE-luciferase reporter; normalized: DMSO 0%, desferrioxamine 100%;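 active means mean activation of at least 10% of the iron chelator positive control signal, with at least half of replicates also reaching 10%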
SMARCA2 conf – SMARCA2 (BRM) function activators, confirmation, cell-based, luminescence, triplicate; activation, % at 9.1 µM; AID 652260, 2013; shares compounds with SMARCA2 activ; 3,500 compounds, 30% hits; MG213 cells, MMTV-luciferase with dexamethasone, overnight; MG213 cells expressing E1A, Rb sequestered; DMSO wells 0%, reference activator 100%;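 active means activation above its plate's cutoff, the mean activation of tested wells plus 3 SD, cut at about 7.9% in these data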
VP16 Luc act – GAL4-VP16 luciferase reporter activation, counter-screen for SMARCA2 (BRM) activator project, cell-based, pG5luc, luminescence, high throughput; shares compounds with SMARCA2 activ; HEK293 GAL4-VP16 pG5luc reporter; scaled: DMSO wells 0%, SAHA wells 100%; activation, % at 9.1 µM; 3,500 compounds, 41% hits;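 active means activation above the solvent-only control well mean plus 3 SD, averaged across control plates, cut at about 5.2% in these data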
Numbers stand for hits; – = inactive; · = not tested or not shown.

SMILES	SMARCA2 activ	GAA850 FXN act	GalR3 antag	Hsp70 activator	HIF activator	SMARCA2 conf	VP16 Luc act
O=C(Nc1ccc(O)c2c(=O)cc(-c3ccccc3Cl)oc12)c1ccc(F)cc1	–	–	–	·	–	·	·
COC(=O)c1cc2c(c3c4cc(OC)ccc4n(S(=O)(=O)c4ccc(F)cc4)c13)C(=O)N(C)C2	–	·	–	·	·	·	·
O=C(Oc1ccc(/C=N/NC(=O)c2ccccc2O)cc1)c1ccccc1	–	–	–	–	–	·	·
COc1cccc(Cn2cc(COC(=O)NCC(C)C)nn2)c1	–	·	·	·	·	·	·
N/C(=N\OC(=O)c1ccc2c(c1)OCO2)c1cccc([N+](=O)[O-])c1	9.9	–	–	–	–	12.4	9.4
Cc1ccc2c(c1)N(CC(=O)NCCCN1C(C)CCCC1C)C(=O)c1cccnc1O2 (stereo not given)	–	–	–	·	–	·	·
Cc1cccc(NC(=O)CN2C(=O)N/C(=C\c3ccccc3OCc3ccc(C(=O)O)cc3)C2=O)c1	8.7	–	–	·	–	–	–
c1ccc2oc(C3=NNC(=NC4CC4)SC3)cc2c1	9.5	–	–	–	–	–	6.5
CCN(CC)c1c(C)nc2ccc(C(=O)N3CCN(C(=O)c4ccco4)CC3)cn12	9.4	–	–	·	·	–	–
C[C@@H]1CCN(C2CC2)S(=O)(=O)c2ccc(N3CC[C@@H](O)C3)cc2O1	–	·	·	·	·	·	·
Nc1ccc(O)c2c(=O)cc(-c3ccccc3Cl)oc12	8.1	–	–	–	–	–	11.4
COC(=O)[C@]12C[C@H](CC(=O)N3CCN(C(=O)C4CC4)CC3)C(=O)N(Cc3ccccc3)C1=C[C@H](C1CCCC1)O[C@@H]2C	–	·	–	·	·	·	·
COc1ccc(COC(=O)C2=C(C)NC(=O)NC2c2ccc(O)c(OC)c2)cc1 (stereo not given)	–	–	–	–	–	·	·
Brc1ccccc1Cn1nnc(-c2ccc(N3CCOCC3)cc2)n1	–	·	·	·	·	·	·
O=C(O)c1ccc(-c2noc(-c3ccccc3F)n2)cc1	–	–	–	·	–	·	·
C=CCn1c(SCC(=O)C(C)(C)C)nnc1-c1ccc(Cl)cc1	–	·	·	·	·	·	·
COc1nc(C)ccc1-c1noc(-c2cccnc2)n1	11	–	–	·	–	–	7.1
Cc1c(C(N)=O)sc2nc(-c3ccccc3)cn12	9.9	–	–	–	–	–	12.8
Cc1cc(C)c2nc3nc(C)c(C)cc3c(N)c2c1	17	–	–	–	–	50	–
Cc1cccc2cc(CN(Cc3nnnn3C3CCCC3)C3CCCCC3)c(=O)[nH]c12	–	–	–	–	–	·	·
O=C(/C=C/c1ccc(Cl)cc1Cl)N1CCc2ccccc21	8.7	–	–	–	–	8.3	8.6
C[C@@H]1CN(C(=O)OC(C)(C)C)CCN1c1ccc(N2CCN(Cc3ccccc3)[C@@H](C)C2)c(C#N)c1	–	·	–	·	·	·	·
Fc1ccc2nc3[nH]c4ccccc4c3nc2c1	12.9	–	–	–	–	17.3	12.6
CCOC(=O)c1cccc(NC(=S)NCc2ccc(C)cc2)c1	8.0	–	–	–	·	–	–
Cc1ccc(Nc2nc(N)nc(-c3oc4ccccc4c3C)n2)cc1	·	–	·	–	–	·	·
SMILES	SMARCA2 activ	GAA850 FXN act	GalR3 antag	Hsp70 activator	HIF activator	SMARCA2 conf	VP16 Luc act
Cc1cccc(NC(=O)COc2ccc3c(c2)CCC3)n1	9.7	–	–	·	·	–	5.5
COC(=O)C1=C(C)N(Cc2ccccc2C(F)(F)F)C(=NCc2ccccc2C(F)(F)F)NC1c1ccc(Cl)cc1 (stereo not given)	–	·	–	·	·	·	·
CCOc1cc(NC(=S)NCc2ccco2)c(OCC)cc1NC(=O)C1CC1	8.0	–	–	–	–	–	–
Cc1nn(-c2cccc(C(F)(F)F)c2)c(Cl)c1/C=N/Nc1cccc(C(=O)O)c1	12.5	–	–	–	–	10.0	15.5
COc1cc(OC)cc(-c2nnc(SCc3cccnc3)o2)c1	–	–	–	–	·	·	·
COc1ccc2nc(C)cc(N/N=C/c3cccc(OC)c3O)c2c1	27.0	–	–	·	–	19.9	–
CCSc1nnc(NC(=O)c2cccnc2)s1	–	–	–	–	–	·	·
O=C(OCc1nc2ccccc2s1)c1cc2ccccc2oc1=O	8.2	·	–	–	–	–	9.1
CC1CCN(c2ccc(C(=O)O)cc2NS(=O)(=O)c2ccccc2[N+](=O)[O-])CC1	–	·	·	·	·	·	·
Cc1cccc(N=Nc2cnc(N)s2)c1	8.1	–	–	·	–	–	–
O=C(Nc1ncccn1)c1ccc([N+](=O)[O-])o1	15	–	–	–	–	10	–
Cc1cc(C)n2nc(C(=O)Nc3ccc4c(c3)OCO4)cc2n1	11	–	–	–	–	18	9.7
Cc1[nH]c(=S)[nH]c(=O)c1Cc1ccccc1	16	–	–	–	–	–	–
COc1ccc(-n2c(SCC(=O)Nc3cc(C)c(NC(=O)c4ccccc4)cc3OC)nnc2-c2ccccc2F)cc1	–	·	·	·	·	·	·
COc1ccc(C2CC(=O)N(CC(=O)NCC3CCCO3)c3ccccc3S2)cc1OC (stereo not given)	–	–	–	–	–	·	·
Cn1c(N)c(C(=O)COC(=O)c2cc(S(=O)(=O)N3CCOCC3)ccc2F)c(=O)n(C)c1=O	37	–	–	·	·	9.9	–
COc1ccc(C(C#N)=Cc2cc(OC)c(OC)c(OC)c2)cc1	–	·	–	·	·	·	·
COC(=O)[C@]12C[C@H](CC(=O)NCc3cccc4ccccc34)C(=O)N(Cc3ccccc3)C1=C[C@H](C(C)C)O[C@@H]2C1CC1	–	·	–	·	·	·	·
CCN(CC)C(=O)CSc1nc(N)c2c3c(sc2n1)CC(C)CC3 (stereo not given)	8.3	–	–	–	–	–	8.1
O=C(N/N=C\c1cccnc1)c1ccccc1O	–	–	–	·	–	·	·
O=C(Nc1nc(=O)c2ccccc2s1)c1ccc(F)cc1	19.5	–	–	–	–	8.1	8.0
Cc1ccc2nc(N3C(=O)CNC3=S)sc2c1	15	–	–	·	–	–	16
Cc1cccc(NC(=O)C2CCCN2S(=O)(=O)c2cccnc2)c1C (stereo not given)	–	·	·	·	·	·	·
Cc1cccc(C(=O)O/N=C(\N)c2cccc([N+](=O)[O-])c2)c1	·	–	·	–	–	·	·
COc1ccc(Cn2cc(CN3[C@H](C)COc4cc(Br)ccc4S3(=O)=O)nn2)cc1	–	·	·	·	·	·	·
N#Cc1c(Nc2ccccc2C(F)(F)F)s[nH]c1=O	–	–	–	·	–	·	·
COc1ccc(OCc2ccc(/C=N\NC(=O)c3sccc3C)o2)cc1	8.5	–	–	·	·	9.4	–
O=C1Nc2ccccc2N(C(=O)c2c(F)cccc2F)C1c1nc2ccccc2[nH]1 (stereo not given)	10.4	·	–	·	·	–	10.1
